# Measurements published in ChEMBL document CHEMBL1961873, “Compounds: GSK PKIS; Assays: Nanosyn kinase panel” (2012).
# Legend:
# [1] = molecular target: Tyrosine-protein kinase CSK (Homo sapiens) (UniProt P41240); details: at 1 µM;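 further: each value is an averaged inhibition reading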
# [2] = molecular target: T1, Discoidin domain-containing receptor 2 (Homo sapiens) (UniProt Q16832); details: at 0.1 µM
# T1 sequence (whole entry): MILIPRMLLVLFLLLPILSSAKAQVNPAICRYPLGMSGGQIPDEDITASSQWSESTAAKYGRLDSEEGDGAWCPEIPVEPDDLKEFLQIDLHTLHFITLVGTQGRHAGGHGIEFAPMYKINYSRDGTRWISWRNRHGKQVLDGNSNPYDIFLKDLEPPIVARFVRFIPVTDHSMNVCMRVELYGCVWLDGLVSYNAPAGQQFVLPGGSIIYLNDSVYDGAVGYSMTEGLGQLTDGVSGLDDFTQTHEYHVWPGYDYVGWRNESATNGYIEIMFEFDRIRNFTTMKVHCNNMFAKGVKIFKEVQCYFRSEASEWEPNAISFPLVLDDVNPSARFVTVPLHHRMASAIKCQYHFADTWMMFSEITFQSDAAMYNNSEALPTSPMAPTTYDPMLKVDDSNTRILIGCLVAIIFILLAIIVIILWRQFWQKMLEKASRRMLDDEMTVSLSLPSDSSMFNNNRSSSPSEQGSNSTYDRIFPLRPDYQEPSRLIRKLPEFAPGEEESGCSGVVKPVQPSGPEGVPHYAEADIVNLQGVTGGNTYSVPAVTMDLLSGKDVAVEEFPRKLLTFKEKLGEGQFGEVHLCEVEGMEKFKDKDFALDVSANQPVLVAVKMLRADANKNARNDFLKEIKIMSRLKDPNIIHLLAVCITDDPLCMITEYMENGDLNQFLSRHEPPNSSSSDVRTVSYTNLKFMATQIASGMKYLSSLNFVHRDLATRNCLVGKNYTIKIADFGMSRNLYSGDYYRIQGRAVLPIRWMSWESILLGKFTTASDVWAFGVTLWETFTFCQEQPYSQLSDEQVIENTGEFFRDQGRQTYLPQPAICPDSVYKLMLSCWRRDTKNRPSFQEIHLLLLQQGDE
# [3] = molecular target: T1, Discoidin domain-containing receptor 2 (Homo sapiens); details: at 1 µM
# [4] = molecular target: Epidermal growth factor receptor (Homo sapiens) (UniProt P00533); details: at 0.1 µM
# Sequence of Epidermal growth factor receptor (Homo sapiens) (P00533 whole entry): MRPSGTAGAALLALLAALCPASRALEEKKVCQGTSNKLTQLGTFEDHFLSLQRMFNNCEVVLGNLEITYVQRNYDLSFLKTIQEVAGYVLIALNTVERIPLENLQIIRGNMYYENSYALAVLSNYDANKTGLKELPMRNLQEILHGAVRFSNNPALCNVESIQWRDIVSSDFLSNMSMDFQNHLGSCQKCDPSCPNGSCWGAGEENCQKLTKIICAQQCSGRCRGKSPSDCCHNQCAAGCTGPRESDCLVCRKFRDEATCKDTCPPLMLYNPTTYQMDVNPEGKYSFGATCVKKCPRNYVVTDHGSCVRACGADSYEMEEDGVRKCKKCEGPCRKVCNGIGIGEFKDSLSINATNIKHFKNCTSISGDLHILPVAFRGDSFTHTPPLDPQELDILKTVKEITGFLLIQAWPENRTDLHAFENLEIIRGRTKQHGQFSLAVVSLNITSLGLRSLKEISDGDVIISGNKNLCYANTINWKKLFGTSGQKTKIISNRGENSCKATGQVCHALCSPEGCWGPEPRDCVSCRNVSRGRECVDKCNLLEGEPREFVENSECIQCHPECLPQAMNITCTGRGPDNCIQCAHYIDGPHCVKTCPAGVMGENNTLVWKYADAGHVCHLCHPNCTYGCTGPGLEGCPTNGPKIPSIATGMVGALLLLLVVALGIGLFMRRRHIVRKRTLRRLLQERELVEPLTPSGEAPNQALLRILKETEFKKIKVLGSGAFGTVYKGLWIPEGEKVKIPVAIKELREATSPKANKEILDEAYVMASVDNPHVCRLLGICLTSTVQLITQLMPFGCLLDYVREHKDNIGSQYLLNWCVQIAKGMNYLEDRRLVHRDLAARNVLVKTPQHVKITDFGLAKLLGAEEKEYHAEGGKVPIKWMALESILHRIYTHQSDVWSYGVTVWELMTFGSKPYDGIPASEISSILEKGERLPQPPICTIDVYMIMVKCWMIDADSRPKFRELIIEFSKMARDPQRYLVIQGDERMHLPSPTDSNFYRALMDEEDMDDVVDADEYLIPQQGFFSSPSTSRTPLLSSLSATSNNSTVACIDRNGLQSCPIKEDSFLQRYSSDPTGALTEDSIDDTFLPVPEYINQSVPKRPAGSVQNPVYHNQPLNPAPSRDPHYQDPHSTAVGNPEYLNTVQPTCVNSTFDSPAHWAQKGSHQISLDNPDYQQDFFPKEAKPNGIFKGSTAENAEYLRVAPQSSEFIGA
# [5] = molecular target: Epidermal growth factor receptor (Homo sapiens) (UniProt P00533); details: at 1 µM
# [6] = system: Epidermal growth factor receptor (Homo sapiens), P00533 [L858R]; details: at 0.1 µM
# [7] = system: Epidermal growth factor receptor (Homo sapiens), P00533 [L858R]; details: at 1 µM
# [8] = system: Epidermal growth factor receptor (Homo sapiens), P00533 [L861Q]; details: at 0.1 µM
# Sequence of Epidermal growth factor receptor (Homo sapiens), P00533 [L861Q] (P00533 whole entry L861Q): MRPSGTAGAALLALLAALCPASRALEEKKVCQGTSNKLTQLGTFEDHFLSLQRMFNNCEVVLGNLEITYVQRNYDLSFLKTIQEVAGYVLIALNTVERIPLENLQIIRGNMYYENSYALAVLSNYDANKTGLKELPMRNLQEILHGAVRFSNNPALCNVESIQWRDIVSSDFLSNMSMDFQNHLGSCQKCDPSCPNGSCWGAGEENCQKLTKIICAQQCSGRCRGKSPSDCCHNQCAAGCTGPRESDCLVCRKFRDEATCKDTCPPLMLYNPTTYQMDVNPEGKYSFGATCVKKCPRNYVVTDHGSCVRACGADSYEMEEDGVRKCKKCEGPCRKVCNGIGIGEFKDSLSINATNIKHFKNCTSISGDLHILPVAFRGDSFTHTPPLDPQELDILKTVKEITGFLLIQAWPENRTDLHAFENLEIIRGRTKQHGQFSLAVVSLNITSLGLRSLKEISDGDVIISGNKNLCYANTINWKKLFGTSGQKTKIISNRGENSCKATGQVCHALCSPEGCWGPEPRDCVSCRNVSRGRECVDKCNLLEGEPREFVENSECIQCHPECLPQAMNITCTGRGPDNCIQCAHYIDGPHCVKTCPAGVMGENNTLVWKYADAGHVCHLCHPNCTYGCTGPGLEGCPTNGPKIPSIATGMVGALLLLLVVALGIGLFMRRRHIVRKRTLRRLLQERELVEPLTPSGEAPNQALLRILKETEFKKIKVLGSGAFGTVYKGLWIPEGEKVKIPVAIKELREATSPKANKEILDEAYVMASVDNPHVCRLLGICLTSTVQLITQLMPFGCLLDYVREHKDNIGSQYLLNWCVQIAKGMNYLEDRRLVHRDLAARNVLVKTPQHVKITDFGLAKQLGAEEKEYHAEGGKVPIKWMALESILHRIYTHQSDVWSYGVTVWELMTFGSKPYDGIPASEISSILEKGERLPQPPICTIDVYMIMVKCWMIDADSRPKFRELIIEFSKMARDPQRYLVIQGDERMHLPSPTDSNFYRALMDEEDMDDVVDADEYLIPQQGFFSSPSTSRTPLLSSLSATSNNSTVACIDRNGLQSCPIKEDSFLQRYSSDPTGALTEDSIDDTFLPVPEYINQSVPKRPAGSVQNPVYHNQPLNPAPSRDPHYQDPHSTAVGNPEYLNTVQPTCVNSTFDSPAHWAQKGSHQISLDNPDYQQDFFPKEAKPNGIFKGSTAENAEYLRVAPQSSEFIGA
# [9] = system: Epidermal growth factor receptor (Homo sapiens), P00533 [L861Q]; details: at 1 µM
# [10] = system: Epidermal growth factor receptor (Homo sapiens), P00533 [T790M]; details: at 0.1 µM
# [11] = system: Epidermal growth factor receptor (Homo sapiens), P00533 [T790M]; details: at 1 µM
# [12] = system: Epidermal growth factor receptor (Homo sapiens), P00533 [L858R,T790M]; details: at 0.1 µM
# Sequence of Epidermal growth factor receptor (Homo sapiens), P00533 [L858R,T790M] (P00533 whole entry T790M/L858R, looked up): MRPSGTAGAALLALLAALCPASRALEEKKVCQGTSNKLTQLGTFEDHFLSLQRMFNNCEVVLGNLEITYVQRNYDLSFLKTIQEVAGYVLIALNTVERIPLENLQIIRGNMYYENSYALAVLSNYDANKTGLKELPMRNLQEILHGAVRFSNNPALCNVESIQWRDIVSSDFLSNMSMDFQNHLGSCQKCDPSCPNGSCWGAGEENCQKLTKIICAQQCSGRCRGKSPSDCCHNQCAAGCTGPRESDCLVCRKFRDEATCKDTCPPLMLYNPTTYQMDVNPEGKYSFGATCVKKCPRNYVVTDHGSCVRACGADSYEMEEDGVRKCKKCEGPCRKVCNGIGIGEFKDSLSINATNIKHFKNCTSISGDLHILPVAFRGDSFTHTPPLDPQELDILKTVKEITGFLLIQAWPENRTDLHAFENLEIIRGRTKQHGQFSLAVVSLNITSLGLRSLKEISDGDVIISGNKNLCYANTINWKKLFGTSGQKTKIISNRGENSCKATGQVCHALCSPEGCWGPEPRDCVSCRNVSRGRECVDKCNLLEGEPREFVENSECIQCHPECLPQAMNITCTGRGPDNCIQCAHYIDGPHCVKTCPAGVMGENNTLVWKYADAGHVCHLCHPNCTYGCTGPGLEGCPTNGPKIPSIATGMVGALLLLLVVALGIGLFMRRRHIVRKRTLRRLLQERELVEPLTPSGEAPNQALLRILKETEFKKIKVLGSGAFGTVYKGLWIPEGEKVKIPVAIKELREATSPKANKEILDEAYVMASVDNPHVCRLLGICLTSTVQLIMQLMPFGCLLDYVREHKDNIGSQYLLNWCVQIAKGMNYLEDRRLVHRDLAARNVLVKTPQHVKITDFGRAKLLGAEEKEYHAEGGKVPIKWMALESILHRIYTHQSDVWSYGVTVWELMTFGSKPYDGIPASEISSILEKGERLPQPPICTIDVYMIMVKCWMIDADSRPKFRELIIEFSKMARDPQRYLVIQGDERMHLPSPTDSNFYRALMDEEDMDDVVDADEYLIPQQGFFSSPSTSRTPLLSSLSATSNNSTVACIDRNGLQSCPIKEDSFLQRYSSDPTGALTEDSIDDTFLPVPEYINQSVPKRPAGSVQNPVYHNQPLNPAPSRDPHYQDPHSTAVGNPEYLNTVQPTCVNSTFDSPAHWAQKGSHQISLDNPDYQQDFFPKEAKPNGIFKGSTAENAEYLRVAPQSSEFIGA
# [13] = system: Epidermal growth factor receptor (Homo sapiens), P00533 [L858R,T790M]; details: at 1 µM
# [14] = molecular target: Ephrin type-A receptor 2 (Homo sapiens) (UniProt P29317); details: at 0.1 µM
# Sequence of Ephrin type-A receptor 2 (Homo sapiens) (P29317 whole entry): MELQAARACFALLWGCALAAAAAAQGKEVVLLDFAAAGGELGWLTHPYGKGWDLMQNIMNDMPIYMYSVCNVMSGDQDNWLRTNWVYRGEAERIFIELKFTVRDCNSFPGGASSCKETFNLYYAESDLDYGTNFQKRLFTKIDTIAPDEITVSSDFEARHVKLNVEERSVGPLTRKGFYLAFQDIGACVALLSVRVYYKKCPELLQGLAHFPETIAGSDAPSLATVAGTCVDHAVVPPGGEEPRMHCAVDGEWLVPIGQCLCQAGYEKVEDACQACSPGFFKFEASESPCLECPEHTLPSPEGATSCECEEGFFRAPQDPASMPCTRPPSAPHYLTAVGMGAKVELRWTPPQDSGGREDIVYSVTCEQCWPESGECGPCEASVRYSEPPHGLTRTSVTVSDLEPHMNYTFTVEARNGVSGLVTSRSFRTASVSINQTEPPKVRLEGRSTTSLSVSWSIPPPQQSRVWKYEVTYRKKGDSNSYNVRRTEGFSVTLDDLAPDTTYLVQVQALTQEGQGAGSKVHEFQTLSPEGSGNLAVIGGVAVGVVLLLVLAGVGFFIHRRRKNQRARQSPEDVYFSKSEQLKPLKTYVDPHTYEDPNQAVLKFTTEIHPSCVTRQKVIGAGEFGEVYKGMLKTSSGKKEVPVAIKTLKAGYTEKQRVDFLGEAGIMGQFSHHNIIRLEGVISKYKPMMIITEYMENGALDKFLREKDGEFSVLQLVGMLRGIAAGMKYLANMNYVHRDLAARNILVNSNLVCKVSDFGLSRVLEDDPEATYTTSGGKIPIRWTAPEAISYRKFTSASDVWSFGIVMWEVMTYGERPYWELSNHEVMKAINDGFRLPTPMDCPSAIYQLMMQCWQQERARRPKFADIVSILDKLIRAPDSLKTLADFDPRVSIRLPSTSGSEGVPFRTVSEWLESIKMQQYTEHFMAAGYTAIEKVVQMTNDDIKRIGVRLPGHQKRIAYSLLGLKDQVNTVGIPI
# [15] = molecular target: T2, Ephrin type-A receptor 3 (Homo sapiens) (UniProt P29320); details: at 0.1 µM
# T2 sequence (whole entry): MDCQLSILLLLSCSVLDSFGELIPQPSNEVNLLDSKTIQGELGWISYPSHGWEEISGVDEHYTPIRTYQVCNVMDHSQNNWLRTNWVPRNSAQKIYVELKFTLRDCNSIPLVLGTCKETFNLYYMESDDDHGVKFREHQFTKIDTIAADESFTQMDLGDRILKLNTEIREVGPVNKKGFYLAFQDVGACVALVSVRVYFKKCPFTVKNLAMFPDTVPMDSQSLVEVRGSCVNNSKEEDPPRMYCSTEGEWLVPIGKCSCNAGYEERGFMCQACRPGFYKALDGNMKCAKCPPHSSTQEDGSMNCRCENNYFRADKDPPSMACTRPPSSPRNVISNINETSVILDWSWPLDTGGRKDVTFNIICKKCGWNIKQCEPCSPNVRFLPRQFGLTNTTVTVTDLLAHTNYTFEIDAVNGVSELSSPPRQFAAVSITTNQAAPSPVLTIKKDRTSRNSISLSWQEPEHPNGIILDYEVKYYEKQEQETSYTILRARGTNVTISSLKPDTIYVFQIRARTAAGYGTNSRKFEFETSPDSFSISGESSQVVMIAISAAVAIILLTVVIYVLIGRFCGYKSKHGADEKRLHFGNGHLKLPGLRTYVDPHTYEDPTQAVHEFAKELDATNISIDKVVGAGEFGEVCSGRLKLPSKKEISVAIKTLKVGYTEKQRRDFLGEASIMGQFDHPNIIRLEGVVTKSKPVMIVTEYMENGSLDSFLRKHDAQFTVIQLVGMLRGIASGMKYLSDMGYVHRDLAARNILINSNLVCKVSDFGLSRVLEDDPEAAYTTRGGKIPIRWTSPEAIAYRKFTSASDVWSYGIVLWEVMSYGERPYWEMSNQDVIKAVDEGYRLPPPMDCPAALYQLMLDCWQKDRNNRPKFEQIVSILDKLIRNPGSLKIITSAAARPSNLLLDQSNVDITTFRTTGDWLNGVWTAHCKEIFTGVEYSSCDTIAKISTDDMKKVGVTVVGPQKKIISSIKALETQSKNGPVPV
# [16] = molecular target: T2, Ephrin type-A receptor 3 (Homo sapiens); details: at 1 µM
# [17] = molecular target: Ephrin type-A receptor 4 (Homo sapiens) (UniProt P54764); details: at 0.1 µM
# [18] = molecular target: Ephrin type-A receptor 4 (Homo sapiens) (UniProt P54764); details: at 1 µM
# [19] = molecular target: T3, Ephrin type-B receptor 2 (Homo sapiens) (UniProt P29323); details: at 0.1 µM;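 further: reported as mean inhibition of EPHB2, from the GSK PKIS dataset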
# T3 sequence (whole entry): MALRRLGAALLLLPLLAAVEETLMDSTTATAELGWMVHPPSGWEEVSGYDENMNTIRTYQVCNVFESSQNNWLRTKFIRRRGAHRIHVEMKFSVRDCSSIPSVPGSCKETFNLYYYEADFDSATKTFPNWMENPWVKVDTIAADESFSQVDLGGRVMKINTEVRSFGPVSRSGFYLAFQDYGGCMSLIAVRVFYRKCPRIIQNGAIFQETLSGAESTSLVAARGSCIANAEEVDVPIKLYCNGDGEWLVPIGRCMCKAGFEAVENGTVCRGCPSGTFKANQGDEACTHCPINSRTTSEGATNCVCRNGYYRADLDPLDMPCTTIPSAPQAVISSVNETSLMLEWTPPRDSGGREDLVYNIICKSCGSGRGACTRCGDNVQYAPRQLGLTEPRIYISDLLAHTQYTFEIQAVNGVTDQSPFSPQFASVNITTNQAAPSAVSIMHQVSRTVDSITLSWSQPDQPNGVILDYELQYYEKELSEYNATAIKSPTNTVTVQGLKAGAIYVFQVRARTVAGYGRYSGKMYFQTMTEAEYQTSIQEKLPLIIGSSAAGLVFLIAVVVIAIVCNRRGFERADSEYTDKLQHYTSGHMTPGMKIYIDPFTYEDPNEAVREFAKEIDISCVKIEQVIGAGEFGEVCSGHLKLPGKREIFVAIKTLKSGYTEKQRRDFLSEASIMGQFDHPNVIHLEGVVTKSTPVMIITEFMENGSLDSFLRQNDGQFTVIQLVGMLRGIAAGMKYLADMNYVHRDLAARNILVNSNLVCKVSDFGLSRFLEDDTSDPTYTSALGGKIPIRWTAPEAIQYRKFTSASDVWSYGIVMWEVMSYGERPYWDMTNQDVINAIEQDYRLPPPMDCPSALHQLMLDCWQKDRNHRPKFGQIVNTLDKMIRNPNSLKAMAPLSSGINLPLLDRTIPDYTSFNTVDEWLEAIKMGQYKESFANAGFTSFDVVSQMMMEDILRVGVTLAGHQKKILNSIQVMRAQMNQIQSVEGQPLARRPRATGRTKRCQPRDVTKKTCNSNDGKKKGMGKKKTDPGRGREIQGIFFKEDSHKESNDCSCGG
# [20] = molecular target: Ephrin type-A receptor 2 (Homo sapiens) (UniProt P29317); details: at 1 µM
# Sequence of Tyrosine-protein kinase CSK (Homo sapiens) (P41240 2-450 limits assumed): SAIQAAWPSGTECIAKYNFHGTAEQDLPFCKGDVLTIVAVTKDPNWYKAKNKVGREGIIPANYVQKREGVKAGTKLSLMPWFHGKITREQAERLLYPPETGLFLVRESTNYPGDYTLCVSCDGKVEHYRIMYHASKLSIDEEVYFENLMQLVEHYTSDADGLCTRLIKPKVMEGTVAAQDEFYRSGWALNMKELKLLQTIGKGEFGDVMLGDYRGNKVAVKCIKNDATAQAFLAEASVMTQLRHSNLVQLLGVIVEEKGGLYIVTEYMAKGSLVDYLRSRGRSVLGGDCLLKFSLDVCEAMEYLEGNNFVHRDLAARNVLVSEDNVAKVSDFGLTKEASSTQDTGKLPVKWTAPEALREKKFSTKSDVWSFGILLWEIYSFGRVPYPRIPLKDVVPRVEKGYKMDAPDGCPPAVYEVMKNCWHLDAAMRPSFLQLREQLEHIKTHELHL
Structure (SMILES),inhibition [1],inhibition [2],inhibition [3],inhibition [4],inhibition [5],inhibition [6],inhibition [7],inhibition [8],inhibition [9],inhibition [10],inhibition [11],inhibition [12],inhibition [13],inhibition [14],inhibition [15],inhibition [16],inhibition [17],inhibition [18],inhibition [19],inhibition [20]
Cc1ccc2c(c1)/C(=N/Nc1ccc(S(N)(=O)=O)cc1)C(=O)N2,-6.97%,-0.42%,-0.71%,-0.37%,0.75%,-1.56%,-1.97%,-0.23%,-4.18%,-0.84%,-3%,-4.55%,-2.96%,1.34%,-0.01%,2.43%,-0.11%,-5.42%,-2.4%,
COc1ccc2ncnc(Nc3ccc(OCc4ccccc4)cc3)c2c1,8.35%,1.31%,2.34%,62.7%,76.2%,12.1%,46.3%,23.9%,39%,-0.31%,5.68%,2.24%,4.15%,1.06%,2.45%,3.28%,5.9%,5.92%,3.16%,0.85%
N#Cc1cccc(Nc2nccc(-c3cnn4ncccc34)n2)c1,13.4%,2.63%,7.43%,1.1%,6.11%,4.18%,18.2%,4.53%,7.78%,2.36%,6.4%,0.25%,9.41%,2.26%,8.11%,19.2%,13%,43.8%,15.1%,15%
CCS(=O)(=O)c1ccc(OC)c(Nc2ncc(-c3cccc(OC)c3)o2)c1,10.6%,3.76%,20%,1.96%,8.46%,6.95%,27.6%,4.06%,6.2%,1.83%,-0.32%,-0.04%,0.18%,3.67%,5.57%,8.5%,6.27%,12%,9.46%,3.85%
O=S(=O)(CCOCc1ccc(-c2ccc3ncnc(Nc4ccc(OCc5cccc(F)c5)c(Cl)c4)c3c2)o1)c1ccccc1,1.36%,1.97%,3.8%,71.9%,84.7%,25.1%,77.3%,33.8%,68.4%,-0.58%,2.25%,-3.02%,1.89%,-3.01%,-1.7%,0.9%,2.2%,5.8%,8%,-2.3%
COc1cc(Nc2nccc(-c3cnn4ncccc34)n2)cc(OC)c1,12.1%,1.4%,8.7%,1.68%,5.94%,2.1%,16.7%,0.35%,3.09%,0.47%,-0.64%,2.35%,15.8%,2.66%,3.17%,11.1%,9.67%,45.3%,4.13%,24.3%
CCOc1nccc2c1nc(-c1nonc1N)n2CC,7.45%,4.52%,5.68%,2.26%,1.18%,4.22%,7.51%,4.18%,5.85%,1.6%,5.62%,-0.04%,4.96%,2.57%,2.43%,6.98%,11.7%,-8.98%,9.96%,1.93%
Cc1ccc(C(=O)NC2CC2)cc1-c1ccc2[nH]ncc2c1,,-0.85%,-0.74%,-1.17%,1.98%,-1.88%,-2.39%,-0.66%,-1.04%,-2%,-3.14%,-2.32%,-5.63%,-1.76%,-6.73%,-6.53%,,-8.91%,,-1.67%
Oc1cccc(-c2nc(-c3ccccc3)[nH]c2-c2ccncc2)c1,16.5%,2.82%,10.9%,2.76%,4.4%,6.31%,19.7%,4.74%,8.26%,1.84%,2.55%,2.26%,4.01%,1.93%,7.79%,6.42%,11.7%,32.9%,8.8%,7.66%
COc1ccc(-c2nn3ncccc3c2-c2ccnc(Nc3cccc(C(F)(F)F)c3)n2)cc1,7.02%,2.63%,22%,9.51%,19.1%,4.1%,21.7%,2.85%,11.8%,1%,2.06%,-0.41%,7.35%,0.1%,4.37%,5.21%,5.95%,8.87%,2.91%,-0.64%
CCn1c(-c2nonc2N)nc2c(C#CC(C)(C)O)nc(OCCNC)cc21,5.91%,1.73%,2.04%,0.82%,0.07%,1.22%,3.32%,1.91%,2.32%,1.88%,1.6%,-1.42%,0.02%,0.18%,1.69%,3.22%,4%,8.24%,8.92%,-0.52%
COc1cc2ncnc(Nc3ccc(C)c(O)c3)c2cc1OC,16.8%,2.29%,9.45%,64.7%,80.9%,92.3%,99.4%,77.2%,96.2%,8.64%,31.2%,3.9%,13.5%,2.35%,6.24%,16.7%,15.9%,49.9%,11.1%,10.6%
Nc1nccc(C#Cc2cncnc2Nc2ccc(OCc3cccc(F)c3)c(Cl)c2)n1,3.09%,1.14%,4.7%,,,,,,,,,,,0.65%,1.8%,3.27%,6.14%,-0.84%,9.67%,1.27%
O=C(Nc1ccc(Oc2ccc3[nH]c(NC(=O)c4ccco4)nc3c2)cc1)Nc1cc(C(F)(F)F)ccc1F,35.3%,60.3%,80.2%,-1.7%,-1.45%,0.69%,0.69%,0.16%,-2.44%,0.07%,-1.32%,1.13%,0.64%,18.8%,4.15%,15.9%,36.3%,86.9%,36.1%,82.8%
